# Reference: publication PMC10812921, “Transcriptional Coactivator BOB1 (OBF1, OCA-B) Modulates the Specificity of DNA Recognition by the POU-Domain Factors OCT1 and OCT2 in a Monomeric Configuration”
# Target: POU1 (OCT1 POU domain) (human, UniProt P14859 260-458)
# Assay: EMSA-SELEX-seq; no BOB1; 20 mM Tris-HCl pH 7.6, 140 mM NaCl, 10% glycerol, 0.5 mM EDTA, 0.05% Triton X-100, 0.1 mg/mL BSA, 0.1 mg/mL poly(dI-dC), 5 mM DTT, room temperature, 20 min; high values mean tight binding
# Settings: protein: recombinant; dsDNA, one strand shown
# Outline: (§1)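 Binding preference is the percentage of sequenced 8-mers matching a motif pattern. Tagged POU-domain proteins expressed in E. coli BL21 were purified under denaturing conditions and renatured. For binding, 30 ng protein met 300 ng of a PCR-amplified double-stranded random 35-nt library, with or without 28 ng coactivator protein, in 20 μL Tris–HCl pH 7.6 binding buffer for 20 min at RT. Complex bands were cut from native 6% PAGE, eluted and PCR-amplified over four rounds, then Illumina-sequenced.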
# POU1 (OCT1 POU domain), sequence (P14859 260-458): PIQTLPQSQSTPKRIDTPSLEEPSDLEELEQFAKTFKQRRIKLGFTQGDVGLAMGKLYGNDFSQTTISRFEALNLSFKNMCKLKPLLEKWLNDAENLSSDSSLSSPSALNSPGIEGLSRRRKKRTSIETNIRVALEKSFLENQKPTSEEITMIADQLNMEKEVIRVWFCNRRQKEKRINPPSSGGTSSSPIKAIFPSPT
row,Sequence,binding signal
1,AAACTAAA,0.0503 % of ANNNNAAN 8-mers
2,AACCTAAG,0.0256 % of ANNNNAAN 8-mers
3,ACTTAAAG,0.0328 % of ANNNNAAN 8-mers
4,AACAAAAT,0.119 % of ANNNNAAN 8-mers
5,AAGTGAAA,0.0721 % of ANNNNAAN 8-mers
6,ACCCCAAA,0.0198 % of ANNNNAAN 8-mers
7,AGCTCAAG,0.0183 % of ANNNNAAN 8-mers
8,ACTTCAAA,0.0256 % of ANNNNAAN 8-mers
9,ATATCAAG,0.0641 % of ANNNNAAN 8-mers
10,AGTGTAAA,0.0576 % of ANNNNAAN 8-mers
11,ATCACAAA,0.0332 % of ANNNNAAN 8-mers
12,ATACTAAA,0.0648 % of ANNNNAAN 8-mers
13,AGAGAAAC,0.0221 % of ANNNNAAN 8-mers
14,AATGAAAC,0.0461 % of ANNNNAAN 8-mers
15,ACCGAAAG,0.0137 % of ANNNNAAN 8-mers
16,ACTGCAAA,0.0416 % of ANNNNAAN 8-mers
17,AAACCAAA,0.0538 % of ANNNNAAN 8-mers
18,ATCATAAG,0.0496 % of ANNNNAAN 8-mers
19,AGGTAAAA,0.129 % of ANNNNAAN 8-mers
20,ATCCGAAG,0.0275 % of ANNNNAAN 8-mers

row,Sequence,binding signal
1,AACCTAAT,0.0534 % of ANNNNAAN 8-mers
2,ATAGGAAA,0.131 % of ANNNNAAN 8-mers
3,AAGCGAAT,0.0538 % of ANNNNAAN 8-mers
4,ATCTGAAG,0.0297 % of ANNNNAAN 8-mers
5,AATAGAAG,0.0534 % of ANNNNAAN 8-mers
6,AAGTCAAT,0.0667 % of ANNNNAAN 8-mers
7,AGTGGAAG,0.0324 % of ANNNNAAN 8-mers
8,AGTCAAAA,0.164 % of ANNNNAAN 8-mers
9,AACGGAAT,0.0698 % of ANNNNAAN 8-mers
10,ACCTGAAT,0.0583 % of ANNNNAAN 8-mers
11,ACCAGAAC,0.013 % of ANNNNAAN 8-mers
12,AGCGCAAG,0.013 % of ANNNNAAN 8-mers
13,AAAACAAC,0.0362 % of ANNNNAAN 8-mers
14,AAAACAAG,0.0641 % of ANNNNAAN 8-mers
15,AAGCTAAC,0.0137 % of ANNNNAAN 8-mers
16,AGGGGAAA,0.101 % of ANNNNAAN 8-mers
17,ATCTTAAT,0.126 % of ANNNNAAN 8-mers
18,ACTTGAAA,0.0317 % of ANNNNAAN 8-mers
19,AAGGCAAC,0.0187 % of ANNNNAAN 8-mers
20,ATTTCAAA,0.0866 % of ANNNNAAN 8-mers

# Target: T1, POU2 (OCT2 POU domain) (human, UniProt P09086 175-386)
# T1 sequence: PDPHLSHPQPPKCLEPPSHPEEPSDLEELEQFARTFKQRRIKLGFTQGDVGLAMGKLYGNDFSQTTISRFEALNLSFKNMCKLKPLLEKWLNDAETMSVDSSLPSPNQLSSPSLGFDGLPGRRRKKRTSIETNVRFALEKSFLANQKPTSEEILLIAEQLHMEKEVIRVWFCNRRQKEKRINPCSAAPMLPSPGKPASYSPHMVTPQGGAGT
# Assay: as above
# Settings: protein: recombinant; dsDNA, one strand shown
# Outline: as §1
row,Sequence,binding signal
1,AAACTAAA,0.0483 % of ANNNNAAN 8-mers
2,AACCTAAG,0.0213 % of ANNNNAAN 8-mers
3,ACTTAAAG,0.0437 % of ANNNNAAN 8-mers
4,AACAAAAT,0.0926 % of ANNNNAAN 8-mers
5,AAGTGAAA,0.0587 % of ANNNNAAN 8-mers
6,ACCCCAAA,0.0104 % of ANNNNAAN 8-mers
7,AGCTCAAG,0.0173 % of ANNNNAAN 8-mers
8,ACTTCAAA,0.0322 % of ANNNNAAN 8-mers
9,ATATCAAG,0.0552 % of ANNNNAAN 8-mers
10,AGTGTAAA,0.0667 % of ANNNNAAN 8-mers
11,ATCACAAA,0.0374 % of ANNNNAAN 8-mers
12,ATACTAAA,0.0886 % of ANNNNAAN 8-mers
13,AGAGAAAC,0.0247 % of ANNNNAAN 8-mers
14,AATGAAAC,0.0719 % of ANNNNAAN 8-mers
15,ACCGAAAG,0.0144 % of ANNNNAAN 8-mers
16,ACTGCAAA,0.0397 % of ANNNNAAN 8-mers
17,AAACCAAA,0.0506 % of ANNNNAAN 8-mers
18,ATCATAAG,0.0581 % of ANNNNAAN 8-mers
19,AGGTAAAA,0.1 % of ANNNNAAN 8-mers
20,ATCCGAAG,0.0299 % of ANNNNAAN 8-mers

row,Sequence,binding signal
1,AACCTAAT,0.0875 % of ANNNNAAN 8-mers
2,ATAGGAAA,0.112 % of ANNNNAAN 8-mers
3,AAGCGAAT,0.0541 % of ANNNNAAN 8-mers
4,ATCTGAAG,0.0409 % of ANNNNAAN 8-mers
5,AATAGAAG,0.0587 % of ANNNNAAN 8-mers
6,AAGTCAAT,0.0731 % of ANNNNAAN 8-mers
7,AGTGGAAG,0.0357 % of ANNNNAAN 8-mers
8,AGTCAAAA,0.117 % of ANNNNAAN 8-mers
9,AACGGAAT,0.0949 % of ANNNNAAN 8-mers
10,ACCTGAAT,0.0656 % of ANNNNAAN 8-mers
11,ACCAGAAC,0.0127 % of ANNNNAAN 8-mers
12,AGCGCAAG,0.0121 % of ANNNNAAN 8-mers
13,AAAACAAC,0.0345 % of ANNNNAAN 8-mers
14,AAAACAAG,0.0432 % of ANNNNAAN 8-mers
15,AAGCTAAC,0.0178 % of ANNNNAAN 8-mers
16,AGGGGAAA,0.0794 % of ANNNNAAN 8-mers
17,ATCTTAAT,0.176 % of ANNNNAAN 8-mers
18,ACTTGAAA,0.042 % of ANNNNAAN 8-mers
19,AAGGCAAC,0.0167 % of ANNNNAAN 8-mers
20,ATTTCAAA,0.0852 % of ANNNNAAN 8-mers
